# Assay results as given in PubChem BioAssay AID1345083 (National Center for Advancing Translational Sciences (NCATS), 2018).
# The whole screen tested about 94,000 compounds, of which about 6,200 (6.6%) were called active. About 31% were inconclusive and are not listed. The sample as a whole holds a higher share of actives than the screen did. Values without a mark were called inactive. Calls come from the whole dose curve; as a rule, active = well fitted inhibition curve with a large enough effect; inconclusive = small, poorly fitted or top-dose-only effect; inactive = flat fitted curve, though single readings scatter.
# Assay: Cytotoxic Profiling in HEK 293 Cell Line of Diverse Libraries Using Quantitative High-Throughput Screening; note: nearly all actives have a fitted effect of over 60% in size
# Conditions: HEK 293 viability, ATP luminescence (CellTiter-Glo), 48-72 h; series mostly up to 115 µM; activity change, negative = cytotoxicity: at the top concentration
# Method in brief: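 CellTiter-Glo luminescence (cellular ATP) was read after 48 or 72 hr of compound exposure at 37 degree Celsius. Cells were HEK 293 plated at 250 cells/well.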
# % is set by controls: 0 for no effect and ±100 for the full control effect; potency is the fitted concentration of half-maximal effect.
Compound,"activity change, negative = cytotoxicity",Potency,outcome
O=C(Nc1ccccc1Br)N1CCC2(CC1)SCC(=O)N2Cc1ccco1,-26.1%,–,–
CN1CC2(CCN(C(=O)c3ccncc3)CC2)CC1C(=O)N1CCOCC1 (stereo not given),-3.04%,–,–
Cn1ncc2c(C(=O)Nc3ccc(F)cc3)cc(-c3ccc(Cl)cc3Cl)nc21,0.727%,–,–
COc1ccc(OCc2nc(C(=O)N3CCCC(C)(CO)C3)co2)cc1 (stereo not given),-24.8%,–,–
COc1ccccc1-n1c(=O)c(C(=O)N2CCN([S+](=O)([O-])c3cccs3)CC2)nc2cccnc21,0.116%,–,–
COCCN1C(=O)CS(=O)C12CCN(C(=O)NC1CCCC1)CC2 (stereo not given),–,–,inactive
COc1ccc(NC(=O)[C@@H]2C[C@@H](O)CN2C2CCN(C(=O)c3cccc(OC)c3)CC2)cc1,-22.3%,–,–
CSc1ccc(CNC(=O)c2cc3c(N4CCSCC4)nc(C)cn3n2)cc1,-26%,–,–
O=C(NCc1ccccn1)c1ccc2nccn2c1,-8.78% [at 172 µM],–,–
CC/C=C(\C)CN1CCC2(CC1)Cc1ccccc1CNC2=O,–,–,inactive
O=C1NCCC[C@@H]1NC(=O)[C@H]1CN(C(=O)CS(=O)(=O)c2ccccc2)CCN1C(=O)C1CCCCC1,-0.313%,–,–
COCCOc1ncccc1-c1noc([C@@H]2CCCN2CC(C)(C)C)n1,–,63.1 µM (active),–
O=[S+]([O-])(c1ccccc1)N1CCCC2(CC(c3ccccn3)=NO2)C1 (stereo not given),-4.29%,–,–
CC1CCN(c2ccc(CNC(=O)CN3CCCc4nc(C5CC5)ncc4C3=O)cc2)CC1,-1.31%,–,–
O=C(NC1CCCc2c1[nH]c1c(Cl)cccc21)c1ccco1 (stereo not given),–,44.7 µM (active),–
CC1=C[C@@H](CNS(=O)(=O)c2cccc(C#N)c2)[C@H](C(C)C)C[C@H]1CC(=O)N(C)Cc1cccnc1,–,39.8 µM (active),–
CN(C)C[C@@H]1CN(c2ncccn2)C[C@H]1NC(=O)c1cc(Cl)ccc1F,2.99%,–,–
Cc1ccc(CCN2CCCCC23Cc2ccccc2CN(C(=O)CCCC(=O)O)C3)cc1 (stereo not given),–,–,inactive
Cc1nc(CCNS(=O)(=O)Cc2cccc(Cl)c2)no1,3.75%,–,–
CC(=O)NC[C@@H]1C=C(C)[C@H](CC(=O)N2CCCC2)C[C@H]1C(C)C,3.61% [at 172 µM],–,–
CC(C)CC(=O)N1CCC(Oc2ccccc2-c2nc(C3CCOCC3)no2)C1 (stereo not given),-37.7%,–,–
O=[N+]([O-])c1cccc(-c2noc([C@@H]3C[C@@H](O)CN3Cc3cccc(OC(F)(F)F)c3)n2)c1,-23.7%,–,–
O=C(C1C2C(=O)N(C3CCCCCC3)C[C@@]23C=C[C@@H]1O3)N1CCS(=O)(=O)CC1 (stereo not given in full),-13.7%,–,–
O=C(Nc1ccc(Oc2ccccc2)cc1)O[C@@H]1CO[C@H]2[C@@H]1OC[C@@H]2NS(=O)(=O)c1cccs1,–,39.8 µM (active),–
CC(=O)N1CCN(c2cc(-c3noc([C@@H]4CCCN4C4CCC4)n3)ccn2)CC1,-23.6% [at 172 µM],–,–

Compound,"activity change, negative = cytotoxicity",Potency,outcome
CN1c2cc(C(=O)Nc3ccc(Cl)cc3)ccc2C(=O)N2CCCCCC21 (stereo not given),–,35.5 µM (active),–
CCOc1ccc(NC(=O)c2ccc3c(c2)N(C)C2CCCN2C3=O)cc1 (stereo not given),-4.25%,–,–
O=C1c2c(nc(COc3ccccc3)n2Cc2ccccc2)NCCN1Cc1cccc(Cl)c1,–,31.6 µM (active),–
O=C(CC1CCCC1)N1CCOc2ccc(CN3CCCCC3)cc2C1,-22.3%,–,–
CNC(=O)c1noc([C@@H]2CC(F)(F)CN2Cc2ccc(C)cn2)n1,1.02%,–,–
O=C(NCc1nnc2ccccn12)C1NCCc2[nH]cnc21 (stereo not given),0.78%,–,–
COc1cccc(-c2ccc(CN3CCCC3C(=O)NC3CCCCC3)cc2)c1 (stereo not given),–,44.7 µM (active),–
CC1(c2noc(C3CCOCC3)n2)CCN(Cc2c(F)cccc2Cl)CC1,-21.5%,–,–
CN1C[C@@H](NC(=O)c2ccccc2)C[C@H]1c1nc(-c2ccccc2)no1,-13.3% [at 172 µM],–,–
C[C@@H](NC(=O)c1cccnc1)c1c(-c2ccc(F)cc2)noc1C(=O)O,4.65% [at 172 µM],–,–
COc1ccc(C(=O)N2CCc3nc(C4CC4)nc(-c4ccc(Cl)cc4)c3C2)cc1,-23.7%,–,–
CCCn1cc(C(=O)N2C[C@H](c3ccccc3)[C@@H](N)C2)c(C)n1,2.2%,–,–
COc1cccc(CN2Cc3nc(Nc4cccc(F)c4)ccc3OCC2=O)c1,–,89.1 µM (active),–
O=C(c1ccn[nH]1)N1CCC[C@H](n2c(=O)n(CC3CC3)c3cccnc32)C1,-3.78%,–,–
C[S+](=O)([O-])N1CC2(Cc3ccccc31)CN(C(=O)C1CC1)C2,–,–,inactive [at 172 µM]
O=C1CCN(Cc2ccc3c(c2)CCO3)CCOCCN1,4.17%,–,–
O=C(c1ccc2cc[nH]c2c1)N1CCCN(c2cc(-c3ccc(Cl)cc3)[nH]n2)CC1,–,39.8 µM (active),–
COCCOCC(=O)N1CCC2(CC1)c1[nH]c3ccc(OC)cc3c1CCN2C,-9.77%,–,–
O=C(NCc1nnc2n1C(C(=O)NCCc1ccc(Cl)cc1)CC2)c1ccc(Cl)cc1Cl (stereo not given),-7.78%,–,–
Cc1cccc(-c2noc([C@@H]3Cc4nc[nH]c4CN3C(=O)Nc3ccccc3)n2)c1,-25.2% [at 172 µM],–,–
CC(C)CN1CCN(C2CCOC3(CCN(S(=O)(=O)c4cccs4)CC3)C2)CC1 (stereo not given),-11.3%,–,–
O=C(NCc1cccc(F)c1)C1CN(c2ccccc2)C(=O)N1 (stereo not given),4.55% [at 172 µM],–,–
CC(C)(CC(=O)O)CC(=O)N[C@H]1CO[C@H]2[C@@H]1OC[C@@H]2n1nnnc1-c1ccccc1,-5.18% [at 172 µM],–,–
COC(=O)[C@@H]1Cc2ncn(Cc3ccc(OC)cc3)c2CN1S(C)(=O)=O,-6.58% [at 172 µM],–,–
COc1ccc2c(c1)CCc1c-2n[nH]c1C(=O)N1CCC(c2noc(COc3ccc(C)cc3)n2)CC1,–,22.4 µM (active),–
